PubChem BioAssay (Tox21)
Results filed as inconclusive are left out. Unmarked numbers belong to inactive results. The source made the active and inactive calls. The call rests on the fitted dose curve; in most records, active means well fitted cell-killing curve with a large enough effect in the repeat runs; inconclusive means weak or mixed curves, or effect the other way; inactive means flat fitted curve, though single readings scatter.

Experiment: qHTS assay to identify small molecule agonists of the constitutive androstane receptor (CAR) signaling pathway - cell viability counter screen (AID 1224836)
Conditions: HepG2-CYP2B6-hCAR viability, CellTiter-Fluor, 23 h, PK11195 added to every well; series mostly up to 92.4 µM; viability change, negative = cytotoxic: at the top concentration
How it was run: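 HepG2 cells stably carrying hCAR and a CYP2B6-2.2kb reporter were plated 4 h, then given compounds at 15 concentrations plus PK11195 (final 0.75 uM). After 23 h at 37 C, viability was read by CellTiter-Fluor fluorescence.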
Further: nearly all actives have a fitted effect of over 45% in size.
On the % scale 0 is the no-effect control and ±100 the full control effect; potency means the concentration at half of the fitted maximal effect.

SMILES | Potency | viability change, negative = cytotoxic
O=C1c2ccccc2C(=O)C1c1ccc2cc(S(=O)(=O)O)cc(S(=O)(=O)O)c2n1 | 66.1 µM (active) | –
CCCCCCCCCCCCN1CCOCC1 | – | 3.12%
CC(=O)c1ccc(Cl)c(Cl)c1Cl | – | -0.86%
CC(C(=O)O)c1ccc(/C=C2\CCCCC2=O)cc1 (stereo not drawn) | – | -2.67% [at 42.5 µM]
COC=O | – | -8.98% [at 8.39 µM]
Cc1c(N=C=O)cccc1N=C=O | – | 1.43%
CC(=O)c1cccnc1 | – | 2.4%
O=[N+]([O-])c1ccc(Cl)cc1Cl | – | 7.79%
CCCCCCCCNC | – | 2.97%
C=C(C)C(=O)OCCCCCCCCCCOC(=O)C(=C)C | – | 3.31%
Cc1cc(C)c(C)c(O)c1 | – | -24.3%
CCC(=O)O[C@]1(C(=O)COC)[C@@H](C)C[C@H]2[C@@H]3CCC4=CC(=O)C=C[C@]4(C)C3(F)[C@@H](O)C[C@@]21C (stereo partly drawn) | – | 2.05% [at 42.5 µM]
CCN(CC)CC(=O)OCC(=O)[C@@]1(O)CC[C@H]2[C@@H]3CCC4=CC(=O)CC[C@]4(C)[C@H]3[C@@H](O)C[C@@]21C | – | 8.88% [at 42.5 µM]
CC1=C(C)C(=O)C(CCCCC#CCCCC#CCO)=C(C)C1=O | – | -0.105% [at 42.5 µM]
C=CC(=O)OCCCCCCCCCC | – | 0.417%
O=C(Cl)c1ccc(F)c(Cl)c1 | – | 1.82%
O=C(NC1CCN(CCc2c[nH]c3ccccc23)CC1)c1ccccc1 | – | -13.3% [at 42.5 µM]
CCOc1ccccc1O | – | -16.1%
CCN(CCCCOC(=O)c1ccc(OC)c(OC)c1)C(C)Cc1ccc(OC)cc1 (stereo not drawn) | – | -1.03% [at 42.5 µM]
CC1(C)CC(O)CC(C)(C)N1[O] | – | 2.17%

SMILES | Potency | viability change, negative = cytotoxic
Cc1nc2sccn2c(=O)c1CCN1CCC(=C(c2ccc(F)cc2)c2ccc(F)cc2)CC1 | – | -14.4% [at 42.5 µM]
CC(=O)S[C@H](C(=O)N[C@H]1Cc2ccccc2[C@H]2CCC[C@@H](C(=O)O)N2C1=O)C(C)C | – | 0.306%
CCOC(OCC)OCC | – | -3.46%
Cc1c(Cl)cccc1Nc1ccccc1C(=O)O | – | 7.57% [at 42.5 µM]
COC(=O)c1cc(Cl)ccc1[N+](=O)[O-] | – | 3.45%
O=C(Nc1ccc2c(c1)Cc1ccccc1-2)C(F)(F)F | – | 4.23%
O=C(OCCCCCOC(=O)c1ccccc1)c1ccccc1 | – | 3%
O=C1OC(=O)C2CC=CCC12 (stereo not drawn) | – | 3.8%
O=C1C=CCCC1 | – | -0.288%
O=C(O)CNc1ccccc1 | – | -4.62%
O=C(O)c1cccnc1Nc1cccc(C(F)(F)F)c1 | – | 13.7% [at 42.5 µM]
O=Cc1ccc([N+](=O)[O-])cc1 | – | 1.11%
O=C(O)c1cccc(C(=O)O)c1C(=O)O | – | 6.17%
O=C(Nc1ccccc1)c1cc([N+](=O)[O-])ccc1Cl | – | -8.94%
C/C=C1\[C@H]2C=C(C)C[C@]1(N)c1ccc(=O)[nH]c1C2 | – | 3.38% [at 42.5 µM]
FC(F)(Cl)C(F)(Cl)Cl | – | 0.225%
CC(CC(C#N)(c1ccccc1)C(C)C)N(C)C (stereo not drawn) | – | 3.19% [at 42.5 µM]
CO[C@@H]1COCC[C@@H]1N[C@@H]1CC[C@@](C(=O)N2CCc3ncc(C(F)(F)F)cc3C2)(C(C)C)C1 | – | -3.19%
CC[C@H](NC(C)C)[C@H](O)c1ccc(O)c2[nH]c(=O)ccc12 | – | 6.47% [at 42.5 µM]

Experiment: qHTS assay to identify small molecule antagonists of the constitutive androstane receptor (CAR) signaling pathway - cell viability counter screen (AID 1224837)
Conditions: HepG2-CYP2B6-hCAR viability, CellTiter-Fluor, 23 h, co-treated with 50 nM CITCO; series mostly up to 92.4 µM; activity change, negative = cytotoxicity: at the top concentration
How it was run: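 CITCO at 50 nM final was added alongside compounds (15 concentrations) to double-stable hCAR/CYP2B6-2.2kb HepG2 cells. Following 23 hr at 37 C, cell viability was quantified by CellTiter-Fluor fluorescence intensity.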

SMILES | Potency | activity change, negative = cytotoxicity
O=C1c2ccccc2C(=O)C1c1ccc2cc(S(=O)(=O)O)cc(S(=O)(=O)O)c2n1 | 52.5 µM (active) | –
CCCCCCCCCCCCN1CCOCC1 | – | 2.38%
CC(=O)c1ccc(Cl)c(Cl)c1Cl | – | 1.43%
CC(C(=O)O)c1ccc(/C=C2\CCCCC2=O)cc1 (stereo not drawn) | – | -1.28% [at 42.5 µM]
COC=O | – | -19.2% [at 8.39 µM]
Cc1c(N=C=O)cccc1N=C=O | – | -2.12%
CC(=O)c1cccnc1 | – | 2.65%
O=[N+]([O-])c1ccc(Cl)cc1Cl | – | -0.941%
CCCCCCCCNC | – | 0.0677%
C=C(C)C(=O)OCCCCCCCCCCOC(=O)C(=C)C | – | 2.8%
Cc1cc(C)c(C)c(O)c1 | – | -0.976%
CCC(=O)O[C@]1(C(=O)COC)[C@@H](C)C[C@H]2[C@@H]3CCC4=CC(=O)C=C[C@]4(C)C3(F)[C@@H](O)C[C@@]21C (stereo partly drawn) | – | 0.594% [at 42.5 µM]
CCN(CC)CC(=O)OCC(=O)[C@@]1(O)CC[C@H]2[C@@H]3CCC4=CC(=O)CC[C@]4(C)[C@H]3[C@@H](O)C[C@@]21C | – | 11.6% [at 42.5 µM]
CC1=C(C)C(=O)C(CCCCC#CCCCC#CCO)=C(C)C1=O | – | 1.01% [at 42.5 µM]
C=CC(=O)OCCCCCCCCCC | – | 3.57%
O=C(Cl)c1ccc(F)c(Cl)c1 | – | 22.7%
O=C(NC1CCN(CCc2c[nH]c3ccccc23)CC1)c1ccccc1 | – | 1.22% [at 42.5 µM]
CCOc1ccccc1O | – | -19.8%
CCN(CCCCOC(=O)c1ccc(OC)c(OC)c1)C(C)Cc1ccc(OC)cc1 (stereo not drawn) | – | 0.844% [at 42.5 µM]
CC1(C)CC(O)CC(C)(C)N1[O] | – | 1.31%

SMILES | Potency | activity change, negative = cytotoxicity
Cc1nc2sccn2c(=O)c1CCN1CCC(=C(c2ccc(F)cc2)c2ccc(F)cc2)CC1 | – | -10.2% [at 42.5 µM]
CC(=O)S[C@H](C(=O)N[C@H]1Cc2ccccc2[C@H]2CCC[C@@H](C(=O)O)N2C1=O)C(C)C | – | -3.3%
CCOC(OCC)OCC | – | -5.6%
Cc1c(Cl)cccc1Nc1ccccc1C(=O)O | – | 1.45% [at 42.5 µM]
COC(=O)c1cc(Cl)ccc1[N+](=O)[O-] | – | 0.689%
O=C(Nc1ccc2c(c1)Cc1ccccc1-2)C(F)(F)F | – | -4.51%
O=C(OCCCCCOC(=O)c1ccccc1)c1ccccc1 | – | 1.28%
O=C1OC(=O)C2CC=CCC12 (stereo not drawn) | – | 0.618%
O=C1C=CCCC1 | – | -1.77%
O=C(O)CNc1ccccc1 | – | -1.06%
O=C(O)c1cccnc1Nc1cccc(C(F)(F)F)c1 | – | 6.6% [at 42.5 µM]
O=Cc1ccc([N+](=O)[O-])cc1 | – | 2.7%
O=C(O)c1cccc(C(=O)O)c1C(=O)O | – | -3.38%
O=C(Nc1ccccc1)c1cc([N+](=O)[O-])ccc1Cl | – | -9.87%
C/C=C1\[C@H]2C=C(C)C[C@]1(N)c1ccc(=O)[nH]c1C2 | – | 3.61% [at 42.5 µM]
FC(F)(Cl)C(F)(Cl)Cl | – | 2.95%
CC(CC(C#N)(c1ccccc1)C(C)C)N(C)C (stereo not drawn) | – | -0.224% [at 42.5 µM]
CO[C@@H]1COCC[C@@H]1N[C@@H]1CC[C@@](C(=O)N2CCc3ncc(C(F)(F)F)cc3C2)(C(C)C)C1 | – | -4.23%
CC[C@H](NC(C)C)[C@H](O)c1ccc(O)c2[nH]c(=O)ccc12 | – | 3.04% [at 42.5 µM]
